Screens: PubChem, several laboratories
Hits are enriched below; roughly 0.23% of the tested compounds scored in any of these assays.
Bim-Bcl-2 = inhibitors of Bim-Bcl-2 interaction, human | AID 950 | inhibition, % at 10 µM | P10415 | Bead-based flow cytometry, Bim peptide-Bcl-2 binding | 190,000 compounds, 0.06% hits; in the data active = inhibition above about 40%;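 note: 0% = no compound wells with probe peptide and 100% = reference peptide inhibitor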
Bim-Bcl-W = inhibitors of Bim-Bcl-W interaction, human; Q92843; bead-based flow cytometry, Bim peptide-Bcl-W binding; inhibition, % at 10 µM; 190,000 compounds, 0.02% hits; AID 952;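 note: 0% = bound tracer without compound and 100% = peptide blocker; higher means less fluorescent Bim peptide bound to Bcl-W beads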
Bim-Bfl-1 = inhibitors of Bim-Bfl-1 interaction, human | Q16548 | Bead-based flow cytometry, Bim-Bfl-1 binding inhibition | inhibition, % at 10 µM | 190,000 compounds, 0.12% hits | AID 1008;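 note: 0% = wells without compound plus tracer and 100% = blocker peptide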
Target sequence (Q16548 whole entry, looked up): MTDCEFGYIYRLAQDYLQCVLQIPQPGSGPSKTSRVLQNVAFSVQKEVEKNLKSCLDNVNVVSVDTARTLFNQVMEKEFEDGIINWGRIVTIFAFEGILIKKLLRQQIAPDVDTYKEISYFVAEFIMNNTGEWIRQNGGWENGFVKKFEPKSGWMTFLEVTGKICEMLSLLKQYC
Bim-Bcl-B = human Bim-Bcl-B interaction inhibition. Q9HD36. bead-based flow cytometry, Bim peptide-Bcl-B binding. inhibition, % at 10 µM. 190,000 compounds, 0.073% hits. AID 951;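 note: 0% = tracer peptide without compound and 100% = reference inhibitor peptide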
Target sequence (Q9HD36 whole entry, looked up): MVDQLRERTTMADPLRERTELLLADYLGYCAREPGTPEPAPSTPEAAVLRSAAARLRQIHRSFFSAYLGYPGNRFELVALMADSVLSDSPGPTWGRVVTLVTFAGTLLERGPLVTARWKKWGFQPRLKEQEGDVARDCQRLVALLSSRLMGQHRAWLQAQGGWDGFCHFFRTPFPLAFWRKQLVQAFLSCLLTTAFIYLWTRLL
Phagocytosis inh = inhibitors of macrophage phagocytosis; J774A.1 macrophage IgG-bead phagocytosis, imaging; inhibition, % at 5 µM; AID 1029; 110,000 compounds, 0.07% hits;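 active = inhibition above the mean of the plate negative controls plus 5 SD, cut at about 13% in these data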;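 note: phagocytic index as fraction of beads internalized from green versus red external bead signal; plate controls were DMSO negative control for no effect and cytochalasin-D positive control for full effect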
Bim-Bcl-XL = inhibitors of Bim-Bcl-XL interaction, human; Q07817; 190,000 compounds, 0.04% hits; inhibition, % at 10 µM; Bim peptide-Bcl-XL binding, bead flow cytometry, fluorescence
* hit, by the source's call; · = no result shown; [ ] = remark or other dose. Cut-off read from the data, not from the text of the source, unless noted: active = inhibition above about 40%.

SMILES	Bim-Bcl-2	Bim-Bcl-W	Bim-Bfl-1	Bim-Bcl-B	Phagocytosis inh	Bim-Bcl-XL
CCOc1cc2c(C#N)c(N3CCNCC3)nc(N)c2c(N)n1	17	17	8	53*	0	18
CCN1C(=O)/C(=C2/C=CC=CN2C)SC1=S	-8	0	-13	-5	0	-18
O=C(NC1=C(NC2CCS(=O)(=O)C2)C(=O)c2ccccc2C1=O)c1ccccc1 (stereo unspecified)	11	22	56*	7	·	5
O=C(OCC(=O)N1CCCC1)c1c2c(nc3ccccc13)CCCCC2	-1	-2	-4	-1	·	-4
Cc1ccc(-n2[nH]c(C)c(/C=N/Nc3ccc([N+](=O)[O-])cc3[N+](=O)[O-])c2=O)cc1C	25	30	42*	42*	1	43*
CC(=O)c1ccc(NC(=O)C(C)NCc2ccccc2Cl)cc1 (stereo unspecified)	-10	-1	-11	-3	·	-2
C#CC(=O)N(c1cccc(OC)c1)C(C(=O)NC1CCCC1)c1cccs1 (stereo unspecified)	-3	0	1	0	47*	-1
CCOc1ccccc1C1CC(=O)Nc2cc(OC)c(OC)c(OC)c21 (stereo unspecified)	0	0	0	1	1	-1
CCOC(=O)CCCNC(=O)c1cncc(O)c1	72*	11	46*	68*	-2	15
Cc1cc2n(c1)CCn1c(C)ccc1-2	17	23	28	40*	1	5
CN(C)[C@@H]1C(=O)C(C(=O)NCN2CCCC2)=C(O)[C@@]2(O)C(=O)C3=C(O)c4c(O)cccc4[C@@](C)(O)C3CC12 (stereo partly specified)	37	21	19	43*	·	10
Cc1ccc(OCc2cn3cccnc3n2)cc1	17	21	7	58*	4	25
CN(C)S(=O)(=O)c1cccc(C(=O)OCC(=O)c2ccc3c(c2)NC(=O)CO3)c1	26	23	20	43*	·	8
CC(C)OCCCNC(=S)NNC(=O)c1ccc(Cl)c(Cl)c1	-2	4	3	-7	·	0
COc1cc2c(cc1OC)C(C(=O)N1CCCCC1)C(c1ccccc1F)N(C)C2=O (stereo unspecified)	0	0	-2	-1	-1	-21
N=C1C(c2nc3ccccc3s2)=C(O)CN1Cc1ccccc1	85*	20	68*	83*	·	23
O=S(=O)(Nc1ccccc1)c1ccc(F)cc1	-6	-3	-5	-2	-1	-5
CNC(=O)CC1C(=O)N(Cc2ccccc2)C(=S)N1NC(=O)c1cccc(F)c1 (stereo unspecified)	27	28	40*	25	1	40*
COc1cccc(C2CC(=O)Nc3cc(OC)c(OC)c(OC)c32)c1OC (stereo unspecified)	-1	0	0	-6	44*[artifact]	1
FC(F)(F)c1ccc(C2Nc3cccc4cccc(c34)N2)cc1	0	-1	7	7	·	0
CCOC(=O)C1=C(CC)Nc2ccccc2N=C1NC(=O)c1ccc(S(=O)(=O)N2CCOCC2)cc1	78*	0	57*	75*	·	4
CC1C(C#N)=C(N)OC2=C1C(=O)CC(c1ccccc1)C2 (stereo unspecified)	0	0	-8	-2	·	-4
c1ccc(Nc2cccc(Nc3ccccc3)n2)cc1	30	47*	68*	13	0	15
CN1CCc2cccc3c2[C@@H]1Cc1ccc(O)c(O)c1-3	40*	51*	40*	-12	·	22
O=C(NCc1ccco1)C1CC2CCC1C2 (stereo unspecified)	1	4	2	2	-1	47*
SMILES	Bim-Bcl-2	Bim-Bcl-W	Bim-Bfl-1	Bim-Bcl-B	Phagocytosis inh	Bim-Bcl-XL
Cc1ccc(-c2cc(-c3ccc(Cl)cc3)c(C#N)c(N)n2)o1	1	1	24	1	4	3
OCCN1CCN(CCCc2c3c(cc4c2CCC4)CCC3)CC1	21	32	13	61*	-3	32
COc1ccc(N2C(=O)C(CN3CCN(C)CC3)C2c2ccccc2)cc1 (stereo unspecified)	-3	0	-6	-2	·	-5
O=C(CCc1ccccc1)N1CCN(c2ccccn2)CC1	15	21	9	43*	-1	16
COc1ccc(CN(C)CC(=O)Nc2c(C)cccc2C)c(OC)c1	-2	-4	0	1	·	-1
Cc1ccc(-c2cc(-c3ccc4c(c3)OCO4)c(C#N)c(N)n2)o1	5	7	24	-3	1	-1
CCN(CC(=O)Nc1ccc(Cl)c(S(=O)(=O)N(C)C)c1)CC(=O)NC(C)C	-4	0	-8	0	·	-2
COc1ccc(COC(=O)NNC(=O)c2ccccc2Cl)cc1	83*	25	66*	83*	·	18
CC(NCc1ccc(-c2ccccc2)cc1)C(O)c1ccccc1 (stereo unspecified)	30	24	39	15	-5	40*
CSc1ccc(CN(C)C(C)C(=O)NCc2ccccc2)cc1 (stereo unspecified)	3	0	-3	-2	·	-1
C=C1c2cccc(O)c2C(O)=C2C(=O)[C@]3(O)C(O)=C(C(N)=O)C(=O)[C@@H](N(C)C)[C@@H]3[C@@H](O)[C@H]12	-1	-7	0	1	·	-8
CCOc1cc(S(=O)(=O)Nc2ccccn2)ccc1F	89*	22	·	·	-1	28
Cc1ccc(/C=N/NC(=O)CSc2nnc(-c3ccccc3)n2-c2ccc(Cl)cc2)o1	-1	-3	1	-42	-22	-2
Cc1cc(C)nc(NCCC(=O)O)n1	-3	1	-8	-2	·	0
CCOC(=O)C1=C(CC)Nc2ccccc2N=C1NC(=O)c1ccc(S(=O)(=O)N(C)C)cc1	-11	0	-16	-10	0	-14
C/C(=N\O)C(C)Oc1ccc(Cl)cc1 (stereo unspecified)	-2	-3	-5	-4	·	-6
Cn1cc(/C=C/C(=O)N2CCCC(C(=O)c3ccc(C(C)(C)C)cc3)C2)cn1 (stereo unspecified)	-3	0	-7	-7	·	-3
O=[N+]([O-])c1cccc(OCc2cn3cccnc3n2)c1	2	0	2	0	·	-2
CCCCN(C)C1CCN(C(=S)Nc2cccc(SC)c2)CC1	-4	-6	-4	-12	·	-3
COc1cc2c(cc1OC)C(c1ccccc1F)OC(=O)C2 (stereo unspecified)	98*	89*	59*	97*	·	72*
CN(C)c1ccc(/C=C2/SC(=O)N(CCN=C3NS(=O)(=O)c4ccccc43)C2=O)cc1	91*	71*	48*	92*	-14	50*
COC(=O)c1c(NC(=O)COc2ncnc3ccccc23)sc(C)c1C	38	-4	6	55*	·	-1
